The record followed here is PubChem BioAssay AID652054 (National Center for Advancing Translational Sciences (NCATS), 2013).

Among all 360,000 compounds or so, about 9,100 (2.5%) were called active. About 4% were inconclusive and are not listed. Only a selection was taken, and actives are over-represented in it overall. Unmarked numbers belong to inactive results. Rule as the data show it: active = max response below about -50%; inconclusive = no clear call, values can overlap the other calls; inactive = above that.
% is scaled to controls: 0 for no effect and ±100 for the full control effect.

This assay deals with D(3) dopamine receptor (Homo sapiens) (UniProt P35462). In words: qHTS of D3 Dopamine Receptor Antagonist: qHTS. Particulars: D3R cells, DiscoveRx beta-arrestin luminescence, antagonist mode; active compounds read low. In short, it runs like this: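 Cells expressing the human receptor were seeded at 1500 cells/well, incubated overnight at 37 degrees C in 5% CO2, then exposed to library compounds with dopamine controls for 90 minutes at 37 degrees C before luminescent detection.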
D(3) dopamine receptor (Homo sapiens), sequence (P35462 whole entry, looked up): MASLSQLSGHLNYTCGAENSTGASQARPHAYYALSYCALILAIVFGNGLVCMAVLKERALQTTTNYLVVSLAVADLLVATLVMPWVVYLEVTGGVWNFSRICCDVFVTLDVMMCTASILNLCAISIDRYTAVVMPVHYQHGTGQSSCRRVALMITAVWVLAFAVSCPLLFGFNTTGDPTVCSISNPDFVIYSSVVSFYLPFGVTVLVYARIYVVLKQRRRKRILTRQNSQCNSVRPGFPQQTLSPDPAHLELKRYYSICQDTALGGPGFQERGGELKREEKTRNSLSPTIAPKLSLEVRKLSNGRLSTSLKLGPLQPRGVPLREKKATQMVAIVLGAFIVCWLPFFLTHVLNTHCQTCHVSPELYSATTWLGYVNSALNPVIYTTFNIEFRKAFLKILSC
Turning to `COc1cc(C=C(OC(C)=O)c2ccc3c(c2)OCO3)cc(OC)c1OC`, the max response, negative = inhibition was 24.2%. Turning to `N#Cc1cccc(NC(=O)C2CCCN(C(=O)c3ccc(Cl)cc3)C2)c1` (stereo unspecified), the max response, negative = inhibition is 0.782%. Regarding `COc1ccc(C(NC(=O)C2CCN(CCCc3ccccc3)CC2)c2cccs2)cc1` (stereo unspecified), the max response, negative = inhibition is -15.9%.

Regarding `COC(=O)CN1C(C)=Nc2ccc(Br)cc2C1c1ccccc1` (stereo unspecified), the max response, negative = inhibition is -64% (active). With `CCCOc1ccc(Cn2c(O)cc(=O)[nH]c2=O)cc1`, the max response, negative = inhibition was -8.86%.

With `COc1ccc([C@@H]2[C@@H]3C(=O)N(C(C)(C)C)C(=O)[C@@H]3[C@]3(Cc4ccccc4)C(=O)N(c4cccc(Br)c4)C(=O)N23)cc1`, the max response, negative = inhibition is 8.03%. Under `Cc1cccc(N(CC(O)CN(C)C)S(=O)(=O)c2ccccc2)c1` (stereo unspecified) stands 0.407%. Under `Cc1ccc(NC(=O)CN2CCc3ccccc3C2)cc1` stands -84.2% (active); under `O=C(NCc1ccc(F)cc1)c1cc(C2CCCCN2C(=O)C2CCCCC2)on1` (stereo unspecified), 2.42%; under `OC[C@@H]1CN(Cc2ccncc2)C[C@H](n2cnc3c(N4CCN(c5ccccc5)CC4)ncnc32)O1`, 3.87%. On to `CCCCCNC(=O)C(c1ccc(OC)cc1)n1c(=O)c(-c2ccccc2)nc2ccccc21` (stereo unspecified), for which the max response, negative = inhibition is 3.45%. On to `CCc1ccc(-c2nn(-c3ccccc3)cc2CSC(=N)N)cc1`, for which the max response, negative = inhibition is 6.38%. Consider `CC(C)c1csc(CN2CCC(CO)(Cc3ccccc3)CC2)n1`, for which the max response, negative = inhibition was -22%. Regarding `CCN(CC)CCCNC(=O)c1cc2c(=O)[nH]c3ccc(C)cc3c2s1`, the max response, negative = inhibition is -89.2% (active). For the compound `O[C@H]1C[C@H](c2ccc(Cl)cc2)N(Cc2cccs2)C[C@@H]1n1cc(C2CC2)nn1`, the max response, negative = inhibition is -1.65%.

On to `COc1cccc(-c2cc3nc(NCc4ccccc4OC)n(C)c(=O)c3s2)c1`, for which the max response, negative = inhibition was 23.1%. On to `COc1cccc(CC2(CO)CCCN(Cc3nc(-c4cccs4)oc3C)C2)c1` (stereo unspecified), for which the max response, negative = inhibition was -116% (active). Regarding `COc1cc(CC(=O)NCc2cccs2)cc(OC)c1OC`, the max response, negative = inhibition was -6.25%. For `O=S1(=O)CC(N2CCN(c3ccccn3)CC2)CN1Cc1ccc(F)cc1` (stereo unspecified), the max response, negative = inhibition was 7.7%. On to `O=S1(=O)CC(N2CCSCC2)CN1Cc1cn(Cc2cccc(Cl)c2)nn1` (stereo unspecified), for which the max response, negative = inhibition was 26.4%. With `COc1ccc(C(CNC(=O)c2cc(S(=O)(=O)Nc3cccc(C)c3)ccc2C)N2CCCC2)cc1` (stereo unspecified), the max response, negative = inhibition was -25.7%.

With `COc1ccc(C(=O)NCC[N+](C)(C)C)cc1`, the max response, negative = inhibition was 7.47%. Turning to `CC(=O)C[C@@H]1OC[C@H](CO)N1S(=O)(=O)c1ccc(C)cc1`, the max response, negative = inhibition is 6.66%. For `O=C(Cc1ccccc1)N/N=C/c1ccc(Cl)cc1Cl`, the max response, negative = inhibition is -15.7%. Regarding `CCNC(=O)c1cc2c(c(-c3cccc(-c4cncnc4)c3)n1)[C@H](CCO)N(C(C)=O)C2`, the max response, negative = inhibition was -53.7% (active). In the case of `O=C(NCCOc1ccccc1)N1[C@H]2CC[C@@H]1C=C(c1ccc(F)cc1OCc1ccccc1)C2`, the max response, negative = inhibition is 56.5%.

As to `CN(C)C(=O)c1cccc(-c2cnc3sc(NCc4ccc5c(c4)OCO5)nn23)c1`, the max response, negative = inhibition is 59.7%.

With `COc1cc(C(=O)NCC(c2ccco2)N2CCCC2)ccc1OCc1ccccc1` (stereo unspecified), the max response, negative = inhibition is 4.86%.

Consider `Cc1cccc(C(=O)C(O)(c2ccccc2)C2CCCCC2=O)c1` (stereo unspecified), for which the max response, negative = inhibition was 6.43%. Turning to `O=C(Nc1cccc(C(=O)O)c1)/C(=C\c1ccccc1)NC(=O)c1ccc(Br)o1`, the max response, negative = inhibition is -22%. On to `CS/C(=C\C(=O)c1ccco1)Nc1ccccc1Cl`, for which the max response, negative = inhibition is 0.757%. As for `CCc1ccc(N(CC)c2ncnc3nc[nH]c23)cc1`, the max response, negative = inhibition is -11.5%. Consider `CCc1ccccc1OCC(=O)Nc1nnc(C2CC2)s1`, for which the max response, negative = inhibition was -9.37%. `O=C1[C@H]2[C@@H](c3ccc(Cl)cc3)N3C(=O)N(c4cccc(F)c4)C(=O)[C@@]3(Cc3ccccc3)[C@H]2C(=O)N1C1CCCCC1`: the max response, negative = inhibition was -0.596%. Turning to `O=C(NCCNc1ccc([N+](=O)[O-])cc1Cl)c1ccccc1F`, the max response, negative = inhibition was -0.899%. On to `COc1ccc(-c2[nH]nc3c2C(c2ccncc2)C(C#N)=C(N)O3)cc1` (stereo unspecified), for which the max response, negative = inhibition was -18.7%. For `CC(C)C1C(=O)N(Cc2cn(CCC3OCCO3)nn2)CCS(=O)(=O)N1Cc1ccc(-c2ccccc2C(F)(F)F)cc1` (stereo unspecified), the max response, negative = inhibition was -3.14%. Regarding `Cc1ccc(-c2ccc(/C=C(\C#N)C(N)=S)o2)c([N+](=O)[O-])c1`, the max response, negative = inhibition was -5.05%. Under `CCCCCC(=O)N1C[C@H](O)[C@@H](n2cc(COC(=O)c3ccccc3)nn2)C[C@@H]1c1ccc(C)cc1` stands 8.87%. Regarding `O=[N+]([O-])c1ccc(N=NNc2ccc([N+](=O)[O-])cc2)cc1`, the max response, negative = inhibition was -50.6% (active). Take `CCc1ccccc1N1C(=O)C2C3CC(=O)C(c4ccccc43)C2C1=O` (stereo unspecified): the max response, negative = inhibition was -6.94%. With `COc1ccc(C(C)(NC(C)=O)c2nc(-c3ccc(S(C)(=O)=O)cc3)cs2)cc1` (stereo unspecified), the max response, negative = inhibition was 0.123%. Turning to `CN(Cc1ccccc1F)c1cc2c(c3c1ccn3C)C1CCC2O1` (stereo unspecified), the max response, negative = inhibition is -29.6%.

For the compound `CC(C)=C(NC(=O)c1ccccc1)C(=O)N/N=C(\C)c1ccccc1O`, the max response, negative = inhibition was -73.8% (active). Then `CC1(C(=O)Nc2cccc3c2CCCC3)CCN1C(=O)CCc1ccc(Cl)cc1Cl` (stereo unspecified), with 9.05%; and `CCOc1ccc(CN2CCN(Cc3c[nH]c4ccccc34)CC2)cc1`, with -60% (active). As for `Cc1ccn2cc(C(=O)NC3CCN(Cc4ccccc4)CC3)nc2c1`, the max response, negative = inhibition is -65.2% (active).

For the compound `Cc1ccc(NC(=O)Cn2sc3ccccc3c2=O)cc1`, the max response, negative = inhibition is -0.282%. As to `CCCc1nc2ccccc2n1C(C)C(=O)NC(C)(C)C` (stereo unspecified), the max response, negative = inhibition is -12.7%. Then `O=C(OC1CC2CC1[C@H]1CCCCN1C2=O)N1CCOCC1` (stereo partly specified), with 3.81%; and `COC(=O)c1ccc2c(c1)S(=O)(=O)NC2C` (stereo unspecified), with 18.4%; and `O=C(CSc1ccc(-c2ccccc2)nn1)NCC1CCCO1` (stereo unspecified), with -1.73%. Turning to `Cc1ccc(CN2CCN(c3ccccc3Cl)CC2)o1`, the max response, negative = inhibition is -75.6% (active).

For the compound `CCCCCc1c(-c2ccc(OC)c(OC)c2)ncn1CCc1ccccc1OC`, the max response, negative = inhibition is -3.21%. With `CC(=O)c1cc2c(cc1NC(=O)CN1CCCCCC1)OCO2`, the max response, negative = inhibition is -65% (active).

In the case of `O=[N+]([O-])c1ccc(N2CCNCC2)cc1NCc1cccnc1`, the max response, negative = inhibition is 1.82%. Under `Cc1sc2ncnc(SCC(=O)NC3CCS(=O)(=O)C3)c2c1C` (stereo unspecified) stands -20.5%. Take `O=C(C(=O)N1CCN(c2ccccc2)CC1)c1ccc2c(c1)OCO2`: the max response, negative = inhibition is -3.44%.

In the case of `O=C(Cn1c(=O)sc2ccccc21)Nc1ccc2c(c1)OCCO2`, the max response, negative = inhibition was 7.52%.

Regarding `Cc1ccc(N2CCN(S(=O)(=O)c3ccc(F)cc3)CC2)c(C)c1`, the max response, negative = inhibition is -54.7% (active). Take `COc1ccc2c(c1)c(=Cc1ccc(N(C)C)cc1)c1cc(-c3ccccc3)[n+](C)n12`: the max response, negative = inhibition is -65.2% (active). On to `CCCCN1CC(N2CCN(Cc3cccc(C)c3)CC2)CS1(=O)=O` (stereo unspecified), for which the max response, negative = inhibition was 0.736%. Consider `COC(=O)[C@@]1(Cc2ccc(OC)cc2)[C@H]2c3cc(C(=O)N4CCCC4)n(Cc4ccc(OC(F)(F)F)cc4)c3C[C@H]2CN1C(=O)c1ccccc1`, for which the max response, negative = inhibition is 20.3%. Regarding `COc1ccc(-c2cc(-c3ccc(N)cc3)nc(N)c2C#N)cc1OC`, the max response, negative = inhibition was 23.8%. Take `COCCCNC(=O)c1cccc2c(-c3ccc(O)c(OC)c3)coc12`: the max response, negative = inhibition was 0.229%. In the case of `COc1ccc(NS(=O)(=O)c2cccc3nsnc23)cc1Cl`, the max response, negative = inhibition is -6.5%. Take `COc1cc2[nH]c(=O)n(Cc3ccc(C(=O)NC4CCN(Cc5ccccc5)CC4)cc3)c(=O)c2cc1OC`: the max response, negative = inhibition is -79.7% (active).

Turning to `NC(CSC(c1ccccc1)(c1ccccc1)c1ccc(-c2ccccc2)cc1)C(=O)O` (stereo unspecified), the max response, negative = inhibition was 6.39%. Take `CCc1nc2c(OCc3ccc(C(F)(F)F)cc3)cccn2c1N(C)C(=O)CC(C)C`: the max response, negative = inhibition was 3.13%.

Regarding `CCc1ccccc1NC(=O)CN1CCN(C(=O)c2cc(C3CC3)nn2-c2ccccc2)CC1`, the max response, negative = inhibition was 13.7%. Consider `COc1cc(OC)cc(C2=Cc3ccccc3C(CC(=O)c3ccco3)N2c2ccc(-c3cnc(OC)nc3)cc2)c1` (stereo unspecified), for which the max response, negative = inhibition is 41.4%. In the case of `O=C1CC2(CCCC2)Oc2ccc(Cl)cc21`, the max response, negative = inhibition is 0%.

For `Cc1ccc(CN2CCN(c3ncccn3)CC2)c(C)c1`, the max response, negative = inhibition was -14.2%. Consider `CC(=O)NCc1ccc(S(=O)(=O)NC2CCN(Cc3ccccc3)CC2)cc1`, for which the max response, negative = inhibition is -11.1%. For the compound `COc1ccc(C(CNC(=O)c2ccc(NS(=O)(=O)c3ccc(F)c(C)c3)cc2)N(C)C)cc1` (stereo unspecified), the max response, negative = inhibition was -15.4%. Then `CCN(CC(=O)Nc1ccc(NC(C)=O)cc1)C(=O)C1CC(=O)N(c2ccc3c(c2)OCCO3)C1` (stereo unspecified), with 19%; and `CCOC(=O)[C@]12CCC=C1N(CCC1=CCCCC1)C(=O)[C@H](CC(=O)NCc1ccc(C)o1)C2`, with 16.1%; and `CC(C)N=C1CCCC1C(=S)SSC(=S)C1CCCC1=NC(C)C` (stereo unspecified), with -68.8% (active). On to `c1ccc(CCC2=NCCn3cccc32)cc1`, for which the max response, negative = inhibition is -55.5% (active). In the case of `CCOc1ccc(CN2CCN(Cc3ccc4cc(F)ccc4n3)CC2CCO)cc1` (stereo unspecified), the max response, negative = inhibition is -27.2%. Then `Cc1cc(Br)cn2c(Cc3ccccc3C(F)(F)F)c(C3CCCCC3)nc12`, with -18.2%; and `CCOC(=O)[C@]12CCCC=C1N(CCC1=CCCCC1)C(=O)[C@H](CC(=O)NCCCCc1ccccc1)C2`, with -12.8%; and `Cc1nnc(OCC(=O)NCCC2=CCCCC2)c2ccccc12`, with -80.1% (active).

Regarding `Cc1ccc2cccc([N+](=O)[O-])c2n1`, the max response, negative = inhibition is 0%. In the case of `COc1ccc(C(CNC(=O)c2cccc(S(=O)(=O)Nc3ccc(Br)cc3)c2)N(C)C)cc1` (stereo unspecified), the max response, negative = inhibition is -53.5% (active). With `O=C(Nc1cc(S(=O)(=O)Nc2ccc(Cl)cc2)ccc1O)c1ccc(F)cc1F`, the max response, negative = inhibition was -59.6% (active).

Turning to `COC(=O)c1ccc2nc(-c3ccc(Cl)cc3)c(Cc3cccc(F)c3)n2c1`, the max response, negative = inhibition was 88.8%. Then `NC1=CC(=O)C(=O)c2cccnc21`, with -69.1% (active); and `COc1ccc(S(=O)(=O)N2CCC(C(=O)NCCC(=O)NCCc3cccc(F)c3)CC2)cc1`, with 9.47%.

On to `C[C@@H]1CN([C@H](C)CO)C(=O)CCCn2nncc2CO[C@@H]1CN(C)C(=O)OCc1ccccc1`, for which the max response, negative = inhibition is -23.6%. As for `COCCNC(=O)C1C(=O)Nc2ccccc2C(=O)N1c1ccc2c(c1)OCCO2` (stereo unspecified), the max response, negative = inhibition is 5.54%.
